According to PubChem BioAssay (NCATS):
Inconclusive results are not listed. The source made the active and inactive calls. Unless noted, the call rests on the fitted dose curve; in most records, active means well fitted curve in either direction with a large enough effect (not every such curve was filed as active); inconclusive means small, poorly fitted or top-dose-only effect, or another doubt; inactive means flat fitted curve, though single readings scatter.

Columns and labels:
[1] = target: Lysosomal acid glucosylceramidase (Homo sapiens) (UniProt P04062); experiment: Glucocerebrosidase-p2 (AID 348; in the data active means potency below about 10 µM; further: potency means the concentration at half of the fitted maximal effect); conditions: purified GBA, blue fluorogenic substrate, 40 min
How it was run: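 Normal human glucocerebrosidase (0.2 nM) with blue fluorogenic substrate (80 uM final) in citrate/phosphate pH 5.9 with 10mM sodium taurocholate, 0.01% tween-20; 40 min RT, NaOH/glycine stop; fluorescence Ex 365/Em 440; AC50 from a titration from 0.6 nM upwards.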

[2] = AP1 Signaling Pathway (AID 357); conditions: ME-180 AP-1-bla reporter, EGF-induced, beta-lactamase ratio, 5 h; at 7.69 µM (top of the series) unless noted;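 further: ME-180 reporter cells stimulated with EGF at its EC50 level; on the % scale 0 is the no-effect control and ±100 the full control effect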
How it was run: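 Read-out was the 460nm/530nm emission ratio (excitation 405nm) after CCF4 loading for 2.5 hours at room temperature. Cells carried an AP-1-driven beta-lactamase reporter, were stimulated with EC50 EGF plus compound for 5 hours, and AC50 values came from titrations.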

[3] = target: Cytochrome P450 1A2 (Homo sapiens) (UniProt P05177); experiment: p450-cyp1a2 (AID 410; calls by dose curve; further: potency means the concentration at half of the fitted maximal effect); conditions: recombinant CYP1A2, luciferin-ME demethylation, luminescence; series mostly up to 57 µM
How it was run: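 Read-out is luminescence from luciferin produced by CYP1A2 demethylation of Luciferin-ME (100uM, at Km). Detection reagent stopped the 60 min NADPH-dependent reaction; signals were normalized to 57 uM furafylline.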

[4] = NFAT Signaling Pathway (AID 444); conditions: Jurkat NFAT-bla M1, carbachol, beta-lactamase ratio, 5 h; at 7.69 µM (top of the series) unless noted;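 further: carbachol stimulus at about its EC50 of 1 µM final; on the % scale 0 is the no-effect control and ±100 the full control effect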
How it was run: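 Read-out: CCF4 FRET ratio (460 nm/530 nm) after 1 h RT dye loading, used for %activity and AC50 from titration series. Cells: Jurkat NFAT-β-lactamase/M1 line, treated with compound plus 1 uM carbachol for 5 h, 37 °C.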

[5] = Stat Signaling Pathway (AID 446); conditions: ME-180 SIE beta-lactamase reporter, IL-6 stimulated, 5 h; at 7.69 µM (top of the series) unless noted;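 further: ME-180 cervical cancer cells given 40 pM IL-6 alongside compound; SIE-controlled beta-lactamase reporter measured as 460/530 nm FRET emission ratio; on the % scale 0 is the no-effect control and ±100 the full control effect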
How it was run: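 Compound effects on IL-6-induced STAT reporter activity were measured in ME-180 cells. After overnight culture, cells were co-treated with 40 pM IL-6 for 5 hrs before beta-lactamase substrate loading at room temperature.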

[6] = target: Glucocorticoid receptor (Homo sapiens) (UniProt P04150); experiment: GR-GFP Redistribution (AID 450;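 active means compounds whose dose series gives a full or clear partial fitted curve of increased nuclear translocation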; further: potency means the concentration at half of the fitted maximal effect); conditions: U2OS GR-GFP nuclear translocation, laser cytometry, 2 h
[7] = target: Glucocorticoid receptor (Homo sapiens) (UniProt P04150); experiment: GR-EFC Redistribution (AID 451; calls by dose curve; further: potency means the concentration at half of the fitted maximal effect); conditions: CHO-K1 GR-EFC translocation, beta-gal luminescence, 2 h
How it was run: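 Translocation of GR-ED fusion to nuclear EA restores b-gal, read by luminescence after 1 h room-temperature detection. Engineered CHO-K1 biosensor cells, 1,000/well, exposed 2 h at 37 C to titrations up to 46 uM final.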

[8] = target: Mitogen-activated protein kinase 10 (Mus musculus) (UniProt Q61831); experiment: JNK3 AlphaScreen Assay (AID 530); conditions: JNK3 lysate, c-Jun phosphorylation; series mostly up to 57.1 µM;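 further: kinase came from lysate of stimulated human HepG2 cells; signal reports phosphorylation of biotinylated GST-cJun 1-79 at Ser73 with 10 µM ATP; on the % scale 0 is the no-effect control and ±100 the full control effect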
How it was run: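 Kinase buffer: 20 mM Tris-HCl pH 7.6, 10 mM MgCl2, 1 mM DTT, 0.1 mM Na3VO4, 0.01% Tween-20; ATP 10 uM. Substrate biotin-GST-cJun(1-79), enzyme from activated HepG2 lysates. Detection by Ser73 phospho-antibody AlphaScreen.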

[9] = target: 3',5'-cyclic-AMP phosphodiesterase 4B (Homo sapiens) (UniProt Q07343); experiment: qHTS Assay for Inhibitors of PDE-IV (AID 607; active means well fitted activation curve with a large enough effect in the main read-out, with a control signal flat, not every such curve was filed as active; further: % of control where 0% means no effect); conditions: HEK293 ACTOne CNG channel cells, membrane potential fluorescence; series mostly up to 22.9 µM
How it was run: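 ACTOne HEK293 cells carry a modified cAMP-gated CNG channel and express endogenous PDE4; plated 1000 cells/well, compounds up to 22.9 uM final. Membrane-potential dye fluorescence (ex 535/em 590) was read; parental cells received 10 uM forskolin + 100 uM RO 20-1724.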

[10] = target: Cytochrome P450 3A4 (Homo sapiens) (UniProt P08684); experiment: qHTS Assay for Inhibitors and Substrates of Cytochrome P450 3A4 (AID 884; active means well fitted curve in the direction sought with a large enough effect; an effect the other way counts as inactive or inconclusive; further: nearly all actives have a fitted effect of over 50% in size; further: potency means the concentration at half of the fitted maximal effect); conditions: recombinant CYP3A4, Luciferin-PPXE luminescence; series mostly up to 57.1 µM
How it was run: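 Luminescent readout of luciferin produced by CYP3A4 (20 nM) dealkylation of Luciferin-PPXE, 25 uM (its KM). NADPH-driven reaction ran 60 min at RT after 10 min compound preincubation; data scaled to 57 uM ketoconazole as 100% inhibition.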

[11] = qHTS Assay for Lipid Storage Modulators (AID 1519; calls by dose curve); conditions: Drosophila S3 cells, BODIPY lipid droplet/cell ratio, laser cytometry, cells loaded with oleic acid; for activity change, negative = inhibition: at 57.5 µM (top of the series)
How it was run: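 Cells seeded at 5,000 per well were treated with compounds over a concentration series and loaded with oleic acid (400 uM, as added). Lipid droplet fluorescence (488 nm excitation, 500-530 nm channel) was read by laser-scanning cytometry and normalized to 20 uM Triacsin C.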

[12] = Primary qHTS for small molecule stabilizers of the endoplasmic reticulum resident proteome: Secreted ER Calcium Modulated Protein (SERCaMP) assay (AID 1508630; active means well fitted curve in the direction sought with a large enough effect; an effect the other way counts as inactive or inconclusive; further: on the % scale 0 is the no-effect control and ±100 the full control effect); conditions: SH-SY5Y GLuc-SERCaMP (Gaussia luciferase released on ER calcium loss) secretion, thapsigargin, luminescence; series mostly up to 38.4 µM
How it was run: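 The SH-SY5Y reporter protocol was run at 3 concentrations up to 38.3 uM (primary) or 11 concentrations (follow-up): 16 h compound, 100 nM thapsigargin for 4 h, then extracellular luciferase luminescence.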

[13] = target: Cytochrome P450 2C19 (Homo sapiens) (UniProt P33261); experiment: qHTS Assay for Inhibitors and Substrates of Cytochrome P450 2C19 (AID 899; active means well fitted curve in the direction sought with a large enough effect; an effect the other way counts as inactive or inconclusive; further: on the % scale 0 is the no-effect control and ±100 the full control effect; nearly all actives have a fitted effect of over 60% in size); conditions: recombinant CYP2C19, luciferin-H EGE luminescence; series mostly up to 57.1 µM
How it was run: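 5nM enzyme + 10uM Luciferin-H EGE (=KM), 50mM KPO4; cpd pin-transferred, 10 min 37C; NADPH regen, 60 min 37C; stopped w/ luciferin detection reagent, 20 min; luminescence. Normalized to 57uM ketoconazole (AC100).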

[14] = target: Cytochrome P450 3A4 (Homo sapiens) (UniProt P08684); experiment: qHTS Assay for Activators of Cytochrome P450 3A4 (AID 885; active means well fitted curve in the direction sought with a large enough effect; an effect the other way counts as inactive or inconclusive; further: nearly all actives have a fitted effect of over 65% in size); conditions: recombinant CYP3A4, Luciferin-PPXE luminescence, 60 min; series mostly up to 57.1 µM
How it was run: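 CYP3A4 activity: Luciferin-PPXE O-dealkylation, 25uM substrate, 200mM KPO4, RT throughout. Read-out is luciferase luminescence; higher values reflect activation.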

[15] = Confirmation and Secondary Assay for Modulators of Hemoglobin Beta Chain Splicing at IVS2 654 locus (AID 910; active means well fitted curve in the direction sought with a large enough effect; an effect the other way counts as inactive or inconclusive;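 further: HeLa cells stably carrying EGFP split by mutant beta-globin IVS2-654 intron; per-well total GFP intensity by laser scanning cytometry after 2-day treatment; % of control where 0% means no effect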); conditions: HeLa EGFP-654 splicing reporter, GFP fluorescence, 48 h; series mostly up to 38.3 µM
How it was run: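 Readout: per-well total peak green fluorescence (488 nm ex, 500–520 nm em) from objects 5–250 µm, reflecting correct splicing of an EGFP-654 reporter. Compounds were applied for 2 days at 37 °C to overnight-plated HeLa EGFP-654 cells; controls were DMSO and 500 nM IVS2-654 PNA.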

[16] = Confirmation and Secondary Assay for Modulators of Hemoglobin Beta Chain Splicing at IVS2 705 locus (AID 930; active means well fitted curve in the direction sought with a large enough effect; an effect the other way counts as inactive or inconclusive;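 further: HeLa cells stably expressing the EGFP-705 splicing reporter; GFP fluorescence per well restored by corrected splicing of the IVS2-705 intron in EGFP; % of control where 0% means no effect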); conditions: HeLa EGFP-705 splicing reporter, GFP fluorescence, 48 h; series mostly up to 38.3 µM
How it was run: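 Stable HeLa line with EGFP disrupted by mutant beta-globin intron 2 (705). Overnight attachment, then 2 days of compound at 37C, 5% CO2. Signal: peak GFP intensity summed over objects 5-250 µm.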

[17] = qHTS Assay for Identification of Small Molecule Agonists for Hypoxia Response Element Signaling Pathway (AID 914; active means well fitted activation curve with a large enough effect in the signal ratio, with a control signal flat, not every such curve was filed as active; the % refers to the signal ratio; further: potency means the concentration at half of the fitted maximal effect; on activation: % of control where 0% means no effect); conditions: ME-180 (cervical carcinoma) HRE-bla reporter, beta-lactamase ratio, CoCl2, 17 h; activation: stronger effect = higher value
How it was run: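 Reporter activity (beta-lactamase, CCF4 460nm/530nm ratio) in HRE-bla ME-180 cells is recorded after 17 h compound exposure with EC50 CoCl2 at 37 degrees Celsius. AC50 values come from titration data.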

[18] = measured here: cell count channel max response
[19] = measured here: lipid channel max response

Chain of Cytochrome P450 3A4 (Homo sapiens) (P08684 whole entry, looked up): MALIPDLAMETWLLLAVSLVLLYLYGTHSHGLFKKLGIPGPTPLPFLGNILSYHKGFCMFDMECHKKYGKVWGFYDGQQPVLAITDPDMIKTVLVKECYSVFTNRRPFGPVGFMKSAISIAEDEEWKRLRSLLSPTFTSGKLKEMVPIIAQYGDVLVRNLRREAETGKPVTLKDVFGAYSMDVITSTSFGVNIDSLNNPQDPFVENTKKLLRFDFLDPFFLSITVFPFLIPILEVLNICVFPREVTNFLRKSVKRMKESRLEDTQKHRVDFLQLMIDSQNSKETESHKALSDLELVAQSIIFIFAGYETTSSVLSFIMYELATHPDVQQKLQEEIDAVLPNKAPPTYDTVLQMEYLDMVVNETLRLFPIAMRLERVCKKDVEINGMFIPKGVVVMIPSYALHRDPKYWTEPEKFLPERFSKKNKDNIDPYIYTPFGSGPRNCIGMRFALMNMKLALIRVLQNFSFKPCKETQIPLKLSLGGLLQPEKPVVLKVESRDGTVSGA
Chain of Glucocorticoid receptor (Homo sapiens) (P04150 whole entry, looked up, the tested form may be a part): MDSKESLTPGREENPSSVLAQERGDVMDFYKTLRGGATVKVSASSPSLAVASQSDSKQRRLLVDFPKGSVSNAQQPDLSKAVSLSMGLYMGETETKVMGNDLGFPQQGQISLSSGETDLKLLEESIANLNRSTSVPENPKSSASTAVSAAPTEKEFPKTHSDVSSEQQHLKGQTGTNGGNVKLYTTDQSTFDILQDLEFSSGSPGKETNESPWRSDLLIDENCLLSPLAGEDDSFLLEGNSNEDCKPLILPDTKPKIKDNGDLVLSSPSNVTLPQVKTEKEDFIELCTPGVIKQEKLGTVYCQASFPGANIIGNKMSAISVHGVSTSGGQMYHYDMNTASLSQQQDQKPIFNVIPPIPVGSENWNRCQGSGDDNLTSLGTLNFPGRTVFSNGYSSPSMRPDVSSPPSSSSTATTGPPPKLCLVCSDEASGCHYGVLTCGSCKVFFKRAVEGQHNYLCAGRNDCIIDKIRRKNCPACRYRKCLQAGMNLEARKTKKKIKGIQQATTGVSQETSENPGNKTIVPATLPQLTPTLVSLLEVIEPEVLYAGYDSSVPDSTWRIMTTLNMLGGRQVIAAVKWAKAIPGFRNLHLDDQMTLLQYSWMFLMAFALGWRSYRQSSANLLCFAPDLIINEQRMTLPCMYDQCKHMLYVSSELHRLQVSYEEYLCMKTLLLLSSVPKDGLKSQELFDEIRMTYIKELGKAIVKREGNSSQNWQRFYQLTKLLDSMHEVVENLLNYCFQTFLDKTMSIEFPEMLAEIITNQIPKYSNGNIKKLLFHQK
Chain of 3',5'-cyclic-AMP phosphodiesterase 4B (Homo sapiens) (Q07343 whole entry, looked up): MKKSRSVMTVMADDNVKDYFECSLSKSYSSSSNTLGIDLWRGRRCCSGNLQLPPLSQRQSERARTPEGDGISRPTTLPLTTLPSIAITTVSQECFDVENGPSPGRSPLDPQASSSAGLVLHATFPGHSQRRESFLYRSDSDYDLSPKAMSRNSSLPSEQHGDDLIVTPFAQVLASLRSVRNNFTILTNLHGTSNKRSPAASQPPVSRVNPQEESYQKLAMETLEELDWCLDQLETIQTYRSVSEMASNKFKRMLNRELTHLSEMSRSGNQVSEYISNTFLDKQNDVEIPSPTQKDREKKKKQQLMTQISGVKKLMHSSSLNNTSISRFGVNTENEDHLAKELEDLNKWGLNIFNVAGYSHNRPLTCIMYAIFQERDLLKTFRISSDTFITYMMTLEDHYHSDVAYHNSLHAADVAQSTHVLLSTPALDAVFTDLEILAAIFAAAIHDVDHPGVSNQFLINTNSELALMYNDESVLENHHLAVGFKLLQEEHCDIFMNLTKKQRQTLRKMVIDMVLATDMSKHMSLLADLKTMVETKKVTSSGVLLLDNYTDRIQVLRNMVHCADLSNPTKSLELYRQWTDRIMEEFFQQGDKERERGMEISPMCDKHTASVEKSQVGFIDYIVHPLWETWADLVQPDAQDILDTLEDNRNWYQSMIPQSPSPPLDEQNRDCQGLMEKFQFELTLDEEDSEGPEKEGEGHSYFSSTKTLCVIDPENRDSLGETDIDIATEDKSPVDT
Chain of Lysosomal acid glucosylceramidase (Homo sapiens) (P04062 whole entry, looked up): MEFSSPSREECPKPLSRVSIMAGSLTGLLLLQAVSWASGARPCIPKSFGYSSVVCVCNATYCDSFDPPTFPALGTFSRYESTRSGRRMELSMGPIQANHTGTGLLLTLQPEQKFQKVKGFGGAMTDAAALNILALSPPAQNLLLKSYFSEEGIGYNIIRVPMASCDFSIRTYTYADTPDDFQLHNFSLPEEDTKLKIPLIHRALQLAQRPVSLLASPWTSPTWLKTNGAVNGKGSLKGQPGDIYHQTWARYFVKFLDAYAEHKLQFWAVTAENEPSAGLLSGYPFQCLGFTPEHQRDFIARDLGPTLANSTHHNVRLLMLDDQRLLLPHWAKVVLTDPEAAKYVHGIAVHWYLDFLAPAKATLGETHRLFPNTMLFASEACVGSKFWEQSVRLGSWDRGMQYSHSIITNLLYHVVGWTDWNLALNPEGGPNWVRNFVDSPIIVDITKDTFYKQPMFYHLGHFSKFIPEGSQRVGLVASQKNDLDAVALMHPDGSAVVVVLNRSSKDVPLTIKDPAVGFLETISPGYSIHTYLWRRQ
Chain of Cytochrome P450 1A2 (Homo sapiens) (P05177 whole entry, looked up): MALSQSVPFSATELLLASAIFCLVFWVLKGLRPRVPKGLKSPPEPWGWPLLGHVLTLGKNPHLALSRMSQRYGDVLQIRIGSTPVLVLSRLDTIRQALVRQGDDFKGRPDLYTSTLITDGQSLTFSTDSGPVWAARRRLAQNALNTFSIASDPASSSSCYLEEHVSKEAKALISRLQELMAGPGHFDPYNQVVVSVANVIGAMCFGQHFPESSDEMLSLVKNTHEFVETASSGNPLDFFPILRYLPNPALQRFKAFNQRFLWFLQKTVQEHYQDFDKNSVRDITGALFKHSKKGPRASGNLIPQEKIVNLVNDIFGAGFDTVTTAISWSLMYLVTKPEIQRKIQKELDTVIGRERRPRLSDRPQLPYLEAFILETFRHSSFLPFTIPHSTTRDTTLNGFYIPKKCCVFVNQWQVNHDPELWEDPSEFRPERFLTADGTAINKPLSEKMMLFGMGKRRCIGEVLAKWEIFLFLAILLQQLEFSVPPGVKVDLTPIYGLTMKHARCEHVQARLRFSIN
Chain of Cytochrome P450 2C19 (Homo sapiens) (P33261 whole entry, looked up): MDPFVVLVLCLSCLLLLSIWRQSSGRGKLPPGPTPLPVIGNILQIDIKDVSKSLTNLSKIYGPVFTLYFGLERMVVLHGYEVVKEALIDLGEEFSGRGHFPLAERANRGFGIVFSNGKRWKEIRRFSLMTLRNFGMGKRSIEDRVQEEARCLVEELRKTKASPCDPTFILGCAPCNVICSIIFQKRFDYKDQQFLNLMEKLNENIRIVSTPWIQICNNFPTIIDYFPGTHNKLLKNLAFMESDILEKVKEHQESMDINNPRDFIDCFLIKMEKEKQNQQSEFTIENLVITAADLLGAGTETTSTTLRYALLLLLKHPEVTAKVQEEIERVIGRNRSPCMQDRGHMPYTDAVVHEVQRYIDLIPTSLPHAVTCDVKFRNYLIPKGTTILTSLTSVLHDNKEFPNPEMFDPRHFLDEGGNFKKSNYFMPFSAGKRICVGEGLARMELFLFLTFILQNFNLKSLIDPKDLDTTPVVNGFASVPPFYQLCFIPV

Cn1c(=O)c(-c2cc(F)cc(F)c2)nc2cnc(Oc3ccccc3)nc21
inactive: Potency [1] > 11.4 µM | activity change, negative = inhibition [2] -7.91% | activity change, negative = inhibition [4] 3.31% | activity, negative = inhibition [5] 0.814% | Potency [6] > 9.22 µM | Potency [7] > 46 µM | outcome [8] | Potency [9] | Potency [10] | activity change, negative = inhibition [11] -4.93% | Potency [12]
16.5%: max response [11, 19]
active: Potency [3] 2 µM
21.4%: max response [11, 18]

N#CCCn1c(=O)cnc2cnc(N3CCOCC3)nc21
23.1%: max response [11, 19]
inactive: Potency [1] > 11.4 µM | activity change, negative = inhibition [2] -13.7% | activity change, negative = inhibition [4] -0.169% | activity, negative = inhibition [5] 19.5% | Potency [6] > 9.22 µM | Potency [7] > 46 µM | outcome [8] | Potency [13] | activity change, negative = inhibition [11] 6.47% | Potency [12]
18.1%: max response [11, 18]
active: Potency [3] 10 µM

Cc1nc2cnc(Nc3ccccc3)nc2n(C)c1=O
active: Potency [3] 1.26 µM
inactive: Potency [1] > 11.4 µM | activity change, negative = inhibition [2] -16.6% | activity change, negative = inhibition [4] -8.95% | activity, negative = inhibition [5] -15.2% | Potency [6] > 9.22 µM | Potency [7] > 46 µM | outcome [8] | Potency [9] | Potency [14] | activity change, negative = inhibition [11] -9.81% | Potency [12]
9.14%: max response [11, 18]
2.52%: max response [11, 19]

COc1ccc(-n2c(=O)c(C)nc3cnc(Oc4ccccc4)nc32)cc1
16.7%: max response [11, 18]
active: Potency [3] 7.94 µM
inactive: Potency [1] > 11.4 µM | activity change, negative = inhibition [2] -0.42% | activity change, negative = inhibition [4] 4.01% | activity, negative = inhibition [5] -17.4% | Potency [6] > 9.22 µM | Potency [7] > 46 µM | outcome [8] | Potency [9] | Potency [14] | activity change, negative = inhibition [11] 1.98% | Potency [12]
20.5%: max response [11, 19]

c1ccc2c(-n3ccnc3)nc(-c3ccoc3)nc2c1
inactive: Potency [1] > 11.4 µM | activity change, negative = inhibition [2] -13.9% | activity change, negative = inhibition [4] 3.28% | activity, negative = inhibition [5] 7.69% | Potency [6] > 46 µM | Potency [7] > 46 µM | outcome [8] | Potency [14] | outcome [15] | outcome [16] | activity change, negative = inhibition [11] 9.53% | Potency [12]
active: Potency [3] 0.501 µM | Potency [10] 0.199 µM
22.4%: max response [11, 19]
10.7%: max response [11, 18]

COc1ccc(Oc2ncc3ncc(=O)n(C[C@H]4CCCO4)c3n2)cc1
2.03%: max response [11, 19]
inactive: Potency [1] > 11.4 µM | activity change, negative = inhibition [2] -24.4% | activity change, negative = inhibition [4] -8.98% | activity, negative = inhibition [5] -26.1% | Potency [6] > 9.22 µM | Potency [7] > 46 µM | outcome [8] | Potency [9] | Potency [14] | activation [17] -21.9% | activity change, negative = inhibition [11] -4.96% | Potency [12]
active: Potency [3] 6.31 µM
9.86%: max response [11, 18]

COc1ncc2nc(-c3cccs3)c(=O)n(-c3ccccc3)c2n1
inactive: Potency [1] > 11.4 µM | activity change, negative = inhibition [2] -4.36% | activity change, negative = inhibition [4] -4.96% | activity, negative = inhibition [5] 17.5% | Potency [6] > 9.22 µM | Potency [7] > 46 µM | outcome [8] | Potency [9] | activity change, negative = inhibition [11] -3.04% | Potency [12]
-2.75%: max response [11, 19]
active: Potency [3] 2 µM | Potency [17] 3.16 µM
-0.0529%: max response [11, 18]
